The values that follow come from PubChem BioAssay (NCATS).

Inconclusive results are not listed. Unmarked numbers belong to inactive results. Calls of active or inactive are those of the source. Calls come from the whole dose curve; as a rule, active = well fitted curve in the direction sought with a large enough effect; inconclusive = small, poorly fitted or top-dose-only effect, or another doubt; inactive = no such curve, though single readings can be large; an effect the other way counts as inactive or inconclusive.

Assay [1] concerns the target Rap guanine nucleotide exchange factor 3 (Homo sapiens) (UniProt O95398). Briefly: Confirmatory qHTS for antagonist of cAMP-regulated guanine nucleotide exchange factor 3 (EPAC1) (AID 1645880). Note: nearly all actives have a fitted effect of over 55% in size. Note: potency is the fitted concentration of half-maximal effect. The procedure, abridged:
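Released BODIPY-GDP fluoresces less than Rap1-bound BODIPY-GDP; the signal is followed at 480/540 nm at 5-min intervals over 30 min, after 5 min at room temperature. Reactions contain 100 nM EPAC1, 250 nM RAP1B-BODIPY-GDP and 50 uM GDP; results are normalized to ATA and DMSO.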
On the technique in general: Quantitative high-throughput screening tests each substance at several concentrations.

For assay [2] the target is unchanged. Briefly: Confirmatory qHTS for agonist of cAMP-regulated guanine nucleotide exchange factor 3 (EPAC1) (AID 1645881).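 For activation: EPAC1 catalysed release of BODIPY-GDP from Rap1B seen as fluorescence loss; 100% = effect of cAMP agonist control.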 Note: nearly all actives have a fitted effect of over 75% in size. Note: potency is the fitted concentration of half-maximal effect.
Assay [3] concerns the target Rap guanine nucleotide exchange factor 4 (Homo sapiens) (UniProt Q8WZA2). Put plainly: Confirmatory qHTS for agonist of cAMP-regulated guanine nucleotide exchange factor 4 (EPAC2) (AID 1645884).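 Note: nucleotide exchange releases bodipy-GDP from Rap1 and this lowers its fluorescence; % is set by controls: 0 for no effect and ±100 for the full control effect; nearly all actives have a fitted effect of over 65% in size.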
For assay [4] the target is unchanged. Put plainly: Confirmatory qHTS for antagonist of cAMP-regulated guanine nucleotide exchange factor 4 (EPAC2) (AID 1645885). For activity change, negative = inhibition: % is set by controls: 0 for no effect and ±100 for the full control effect. Note: nearly all actives have a fitted effect of over 25% in size. Note: potency is the fitted concentration of half-maximal effect.
The target in assay [5] is Rap guanine nucleotide exchange factor 3 (Homo sapiens) (UniProt O95398). Put plainly: Counterscreen qHTS for antagonist of cAMP-regulated guanine nucleotide exchange factor 3 (EPAC1) (AID 1645888). Note: % of control where 0% means no effect. The procedure, abridged:
(§1)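 Rap1B–BODIPY-GDP (250 nM) with 50 uM GDP; compounds pin-transferred to 9.74 nM–152 uM final (activator) or from 7.32 nM upwards (inhibitor). Fluorescence Ex/Em 480/540 nm read at 5 and 30 min, then after adding cAMP or buffer, at room temperature.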

Assay [6] shares this target. Briefly: Counterscreen qHTS for agonist of cAMP-regulated guanine nucleotide exchange factor 3 (EPAC1) (AID 1645889). For activation: % of control where 0% means no effect. Note: nearly all actives have a fitted effect of over 40% in size. Note: potency is the fitted concentration of half-maximal effect. The procedure, abridged:
as §1

Sequence of Rap guanine nucleotide exchange factor 3 (Homo sapiens) (O95398 whole entry, looked up): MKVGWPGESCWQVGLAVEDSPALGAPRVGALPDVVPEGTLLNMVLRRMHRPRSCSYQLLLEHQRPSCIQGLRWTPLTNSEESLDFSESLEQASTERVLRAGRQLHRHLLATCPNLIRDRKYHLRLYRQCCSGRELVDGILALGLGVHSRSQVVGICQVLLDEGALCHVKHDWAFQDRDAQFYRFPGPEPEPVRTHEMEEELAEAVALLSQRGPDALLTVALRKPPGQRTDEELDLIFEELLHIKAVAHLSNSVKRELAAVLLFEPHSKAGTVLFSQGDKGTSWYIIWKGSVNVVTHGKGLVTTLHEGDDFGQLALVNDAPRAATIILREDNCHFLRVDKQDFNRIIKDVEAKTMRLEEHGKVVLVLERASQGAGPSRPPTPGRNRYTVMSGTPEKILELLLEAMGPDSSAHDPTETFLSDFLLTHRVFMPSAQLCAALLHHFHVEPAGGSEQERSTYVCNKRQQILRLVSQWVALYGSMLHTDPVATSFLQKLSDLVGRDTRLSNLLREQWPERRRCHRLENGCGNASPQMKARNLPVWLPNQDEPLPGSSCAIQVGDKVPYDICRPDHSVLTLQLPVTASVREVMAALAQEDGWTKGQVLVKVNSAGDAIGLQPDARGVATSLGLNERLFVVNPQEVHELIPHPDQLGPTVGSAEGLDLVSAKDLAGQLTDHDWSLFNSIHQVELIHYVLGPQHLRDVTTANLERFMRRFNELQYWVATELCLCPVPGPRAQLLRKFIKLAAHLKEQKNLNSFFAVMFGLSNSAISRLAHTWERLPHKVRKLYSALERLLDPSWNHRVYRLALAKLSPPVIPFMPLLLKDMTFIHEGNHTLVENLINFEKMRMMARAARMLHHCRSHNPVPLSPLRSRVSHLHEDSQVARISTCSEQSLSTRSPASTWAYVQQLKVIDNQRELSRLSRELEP
Sequence of Rap guanine nucleotide exchange factor 4 (Homo sapiens) (Q8WZA2 whole entry, looked up): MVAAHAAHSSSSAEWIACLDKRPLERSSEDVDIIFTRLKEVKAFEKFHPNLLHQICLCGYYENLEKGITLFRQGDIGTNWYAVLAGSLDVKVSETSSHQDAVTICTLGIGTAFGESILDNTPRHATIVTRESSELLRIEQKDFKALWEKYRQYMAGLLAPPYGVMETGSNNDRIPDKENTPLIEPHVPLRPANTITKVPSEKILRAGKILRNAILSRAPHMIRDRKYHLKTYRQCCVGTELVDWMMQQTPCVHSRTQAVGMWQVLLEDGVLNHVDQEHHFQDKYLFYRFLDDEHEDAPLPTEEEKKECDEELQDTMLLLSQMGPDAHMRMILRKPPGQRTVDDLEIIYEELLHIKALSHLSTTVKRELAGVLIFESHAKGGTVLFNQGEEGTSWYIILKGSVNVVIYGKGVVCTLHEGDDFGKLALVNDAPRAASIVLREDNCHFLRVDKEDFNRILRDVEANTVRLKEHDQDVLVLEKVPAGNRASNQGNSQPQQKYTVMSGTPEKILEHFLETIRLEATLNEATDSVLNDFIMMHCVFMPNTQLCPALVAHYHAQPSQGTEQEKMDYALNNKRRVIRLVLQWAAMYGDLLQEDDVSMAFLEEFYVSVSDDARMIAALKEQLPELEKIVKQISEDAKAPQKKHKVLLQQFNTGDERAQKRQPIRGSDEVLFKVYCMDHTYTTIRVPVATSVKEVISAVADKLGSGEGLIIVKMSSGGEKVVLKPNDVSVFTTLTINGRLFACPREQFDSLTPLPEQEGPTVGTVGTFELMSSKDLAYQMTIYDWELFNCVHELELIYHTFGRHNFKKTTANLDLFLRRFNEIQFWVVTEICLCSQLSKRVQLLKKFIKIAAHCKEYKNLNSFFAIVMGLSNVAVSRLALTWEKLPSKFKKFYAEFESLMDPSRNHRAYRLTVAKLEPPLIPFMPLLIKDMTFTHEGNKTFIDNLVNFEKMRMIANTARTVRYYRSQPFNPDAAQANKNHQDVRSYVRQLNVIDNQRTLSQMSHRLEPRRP

Turning to `Cc1ccc(S(=O)(=O)N2[C@@H](c3ccc(Br)cc3)C(C(=O)O)=CC[C@H]2c2ccc(Cl)cc2)cc1`, the Potency in assay [1] is 75.7 µM (active). In addition, the Potency result in assay [2], in assay [3], in assay [4], in assay [5] and in assay [6] was “inactive” each time.

Regarding `O=c1cc(-c2ccccc2)nc2c(-c3ccccc3)c(C(F)(F)F)[nH]n12`, the Potency was 42.6 µM (active) in assay [1] and 16.9 µM (active) in assay [4]. Moreover, the Potency entry in assay [2], in assay [3], in assay [5] and in assay [6] was “inactive” throughout.

For `CCCCC(CC)Cn1c(Oc2ccccc2)nc2c1c(=O)n(C)c(=O)n2C` (centres undefined), the Potency entry in assay [1], in assay [2], in assay [3], in assay [4], in assay [5] and in assay [6] was “inactive” in each case.

Regarding `CCOc1cc(/C=N/Nc2ccc(S(=O)(=O)Nc3ccccc3C(=O)O)cc2[N+](=O)[O-])cc(Cl)c1O`, the Potency in assay [1] is 33.8 µM (active). Further, the Potency result in assay [2], in assay [3], in assay [4], in assay [5] and in assay [6] was “inactive” in each case.

In the case of `CCN1/C(=C/c2ccc3cc(C)ccc3[n+]2CC)Sc2ccccc21`, in assay [1], the Potency was 75.7 µM (active). Further, the Potency entry in assay [2], in assay [3], in assay [4], in assay [5] and in assay [6] was “inactive” throughout.

Consider `CCOC(=O)/C(=C\c1ccc(N2CCC(c3ccccc3)=N2)cc1)C(C)=O`, for which the Potency result in assay [1] and in assay [4] was “inactive” each time. The Potency is 79.4 µM (active) in assay [2] and 12.6 µM (active) in assay [6]. The activation in assay [3] is 15.2% [at 17.1 µM, percent relative to cAMP agonist control]. In addition, in assay [5], the activity change, negative = inhibition is 28% [at 30.8 µM].

For `COc1ccc(/C=C2\SC(=S)N(NS(=O)(=O)c3ccc(C)cc3)C2=O)c(OC)c1`, the Potency in assay [1] is 14.1 µM (active). Besides, the Potency entry in assay [2] and in assay [4] was “inactive” in each case. In addition, the activation is 6.75% [at 17.1 µM, percent relative to cAMP agonist control] in assay [3] and 20% [at 30.8 µM] in assay [6]. In addition, the activity change, negative = inhibition in assay [5] is 7.67% [at 30.8 µM].

Consider `CCOC(=O)C1=C(C)N=C2SC=C(C)N2C1c1ccc(OC)cc1` (centres undefined), for which the Potency result in assay [1], in assay [2], in assay [3], in assay [4], in assay [5] and in assay [6] was “inactive” each time.

On to `O=C(Nc1nncs1)c1ccccc1NS(=O)(=O)c1cccs1`, for which the Potency result in assay [1], in assay [2], in assay [3], in assay [4], in assay [5] and in assay [6] was “inactive” each time.

For the compound `Cc1ccc(-c2csc(N=C(N)N)n2)cc1`, the Potency entry in assay [1], in assay [2] and in assay [4] was “inactive” each time. Further, the activation was 2.77% [at 17.1 µM, percent relative to cAMP agonist control] in assay [3] and 9.63% [at 30.8 µM] in assay [6]. Also, the activity change, negative = inhibition in assay [5] is -10% [at 30.8 µM].

With `COC(=O)C(C)N(C(=O)c1ccc(Cl)cc1)c1c(C)cccc1C` (centres undefined), the Potency result in assay [1], in assay [2], in assay [3], in assay [4], in assay [5] and in assay [6] was “inactive” throughout.

Consider `Brc1ccc(-c2csc(-c3c[nH]c4ccccc34)n2)cc1`, for which the Potency entry in assay [1], in assay [2] and in assay [4] was “inactive” throughout. For the same compound, the activation in assay [3] is 6.69% [at 17.1 µM, percent relative to cAMP agonist control]; in assay [6], 15.5% [at 30.8 µM]. Also, the activity change, negative = inhibition in assay [5] was 3.69% [at 30.8 µM].

`COc1cccc(CN2CC(O)=C(c3nc(-c4ccc(Cl)cc4)cs3)C2=N)c1`: the Potency entry in assay [1], in assay [2] and in assay [4] was “inactive” throughout. Further, the activation was 0.958% [at 17.1 µM, percent relative to cAMP agonist control] in assay [3] and 0.754% [at 30.8 µM] in assay [6]. The activity change, negative = inhibition in assay [5] was -19.7% [at 30.8 µM].

Take `COc1ccc(N2CCN(C(=O)CCc3ccccc3OC)CC2)cc1`: the Potency entry in assay [1], in assay [2], in assay [3], in assay [4], in assay [5] and in assay [6] was “inactive” in each case.

In the case of `CC(=O)CCc1oc2ccc(C)cc2c1-c1ccc(C)o1`, the Potency result in assay [1], in assay [2] and in assay [4] was “inactive” each time. Moreover, the activation in assay [3] was 9.77% [at 17.1 µM, percent relative to cAMP agonist control]; in assay [6], 31.9% [at 30.8 µM]. Further, in assay [5], the activity change, negative = inhibition is -33.7% [at 30.8 µM].

For `CSc1nc(N2CCOCC2)c2c3c(sc2n1)CCCC3`, the Potency entry in assay [1], in assay [2], in assay [3], in assay [4], in assay [5] and in assay [6] was “inactive” throughout.

Consider `Cc1[nH]c2ccccc2c1C(=O)C(C)OC(=O)c1ccc(Cl)nc1` (centres undefined), for which the Potency entry in assay [1], in assay [2] and in assay [4] was “inactive” in each case. In addition, the activation was 9.38% [at 17.1 µM, percent relative to cAMP agonist control] in assay [3] and 19.4% [at 30.8 µM] in assay [6]. Besides, the activity change, negative = inhibition in assay [5] was -3.94% [at 30.8 µM].

On to `C[n+]1cc(C(=O)N2CCCCC2)ccc1/C=C/c1c[nH]c2ccccc12`, for which the Potency entry in assay [1] and in assay [4] was “inactive” each time. Moreover, the Potency in assay [2] is 89.1 µM (active). The activation in assay [3] was 10.6% [at 17.1 µM, percent relative to cAMP agonist control]; in assay [6], 14.5% [at 30.8 µM]. In assay [5], the activity change, negative = inhibition is -7.76% [at 30.8 µM].

For `CCc1cc(C(=O)c2ccc(OC)cc2)c(NC(=O)CC(C)(C)CC(=O)O)s1`, the Potency entry in assay [1], in assay [2], in assay [3], in assay [4], in assay [5] and in assay [6] was “inactive” throughout.
